Activity calls are given as the source filed them. How the calls were made is not given here.
Each molecule was assayed on Aerobactin synthetase IucA (Klebsiella pneumoniae, hypervirulent) (assay: biochemical IucA inhibition screen of LOPAC library by absorbance (AID 1346212;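 further: 100% = no compound wells and 0% = no enzyme wells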)). Conditions: IucA enzyme assay, absorbance (OD) readout; active compounds read low;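 tested at 8 µM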.

SMILES | remaining activity
CC(=O)O[C@H]1C[C@@]2(C)[C@@H](C[C@@H](O)[C@H]3[C@@]4(C)CC[C@@H](O)[C@@H](C)[C@@H]4CC[C@@]32C)/C1=C(\CCC=C(C)C)C(=O)O | 96.1% (inactive)
Cn1ccc2cc(NC(=O)Nc3cccnc3)ccc21 | 117% (inactive)
CCN(CC)CCCCCCCCOC(=O)c1cc(OC)c(OC)c(OC)c1 | 100% (inactive)
C[N+](C)(C)CCCCCCCCCC[N+](C)(C)C | 91.8% (inactive)
Nc1ncnc2c1nc(Br)n2C1OC2COP(=O)(O)O[C@@H]2C1O (some centres not stated) | 113% (inactive)
N=C(N)c1ccccc1 | 121% (inactive)
NC(N)=NCCC[C@H](N)C(=O)O | 111% (inactive)
O=c1cc(O)cc(/C=C/c2ccc(O)c(O)c2)o1 | 93.8% (inactive)
CC(N)(Cc1ccc(O)cc1)C(=O)O (configuration not stated) | 106% (inactive)
Fc1ccc(CN(C2=NCCN2)c2c(Cl)cccc2Cl)cc1 | 113% (inactive)
COc1ccc2c(c1)CC[C@@H]1[C@@H]2CC[C@]2(C)[C@@H](NCCCCCCN3C(=O)C=CC3=O)CC[C@@H]12 | 111% (inactive)
Cc1[nH]c(=O)c(C#N)cc1-c1ccc2nccn2c1 | 112% (inactive)
Oc1ccccc1O | 112% (inactive)
CCC(C)N(C)C(=O)c1cc2ccccc2c(-c2ccccc2Cl)n1 (configuration not stated) | 116% (inactive)
COc1ccc(NC=O)c(C(=O)CCNC(C)=O)c1 | 95% (inactive)
CC(C)Cn1cnc2c(N)nc3ccccc3c21 | 102% (inactive)
CC(C)Cc1ccc([C@H](C)C(=O)O)cc1 | 111% (inactive)

— PubChem BioAssay
